A selection: hits, their analogues and other compounds. The true share with any hit is near 2.6%.
PHOSPHO1 inh – inhibitors of human PHOSPHO1 phosphatase; recombinant PHOSPHO1, absorbance phosphatase assay; actives 1.1% (n = 290,000); inhibition, % at 13.3 µM; Q8TCT1; AID 1565; in the data active means inhibition above about 60%
AI-2 QS modul – Vibrio harveyi AI-2 quorum sensing modulation; Vibrio harveyi JMH597 AI-2 luminescence/OD600 ratio, 9 h; stronger effect = lower value; strain lacks LuxN and CqsS sensors; 0 = neutral-control median; activity change, % at 7.5 µM; actives 0.4% (n = 300,000); AID 2094; in the data active means activity change below about -75%, passing the limit was not always enough; inconclusive means no clear call, values can overlap the other calls;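 further: luminescence divided by OD600 gain over 9 h not by final OD600 alone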
ABCB6 inh MLPCN – inhibitors of human ABC transporter ABCB6 | K562-ABCB6 porphyrin accumulation, flow cytometry, 1 h; stronger effect = lower value | fluorescence ratio to DMSO, % at 10 µM | Q9NP58 | actives 0.19% (n = 360,000);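 active means fluorescence ratio to DMSO below 75%, the collection mean minus 3 SD; inconclusive means too few cells collected in the well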;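 further: signal is porphyrin accumulated inside mitochondria; lower ratio means ABCB6 inhibition with less porphyrin fluorescence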
PABP polyA inh – blocks human PABP binding to poly(A) RNA. P11940. fluorescence polarization. calls only at 35 µM. actives 1% (n = 290,000). AID 2014;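 further: calls also rest on retests at 20 µM and on dose response follow-up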
Target sequence (P11940 whole entry, looked up): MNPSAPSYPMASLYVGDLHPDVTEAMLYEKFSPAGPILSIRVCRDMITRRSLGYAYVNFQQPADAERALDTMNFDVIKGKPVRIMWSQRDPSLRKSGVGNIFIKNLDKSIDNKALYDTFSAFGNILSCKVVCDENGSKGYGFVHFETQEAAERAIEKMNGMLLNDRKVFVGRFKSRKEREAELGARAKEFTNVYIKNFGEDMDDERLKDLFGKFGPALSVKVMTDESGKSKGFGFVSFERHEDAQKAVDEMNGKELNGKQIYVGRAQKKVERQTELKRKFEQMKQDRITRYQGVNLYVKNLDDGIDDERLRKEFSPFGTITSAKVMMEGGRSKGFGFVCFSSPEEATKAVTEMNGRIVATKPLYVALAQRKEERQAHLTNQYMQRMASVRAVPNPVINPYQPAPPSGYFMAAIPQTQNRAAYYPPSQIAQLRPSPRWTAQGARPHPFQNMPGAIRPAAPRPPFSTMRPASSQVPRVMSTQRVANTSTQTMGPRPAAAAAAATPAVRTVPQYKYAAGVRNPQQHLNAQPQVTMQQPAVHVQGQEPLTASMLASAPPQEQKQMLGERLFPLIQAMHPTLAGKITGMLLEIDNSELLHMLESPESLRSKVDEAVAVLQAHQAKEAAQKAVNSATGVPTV
MLLE-PAM2 inh – blocks PAM2 peptide binding to the PABP1 MLLE domain. P11940. actives 0.36% (n = 360,000). inhibition, % at 20 µM. GST-MLLE / FITC-PAM2 fluorescence polarization; in the data active means inhibition above about 35%, passing the limit was not always enough
eIF4H FP inh – inhibitors of RNA binding by human eIF4H; actives 0.94% (n = 290,000); inhibition, % at 35 µM; AID 2012; eIF4H fluorescence polarization binding assay; Q15056;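 further: calls also rest on retests at 20 µM and on dose response follow-up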
Of the large screens only hits and unclear results are named; the others gave an inactive call. Unless noted, how the calls were made is not given here.

O=c1ncccn1C1OC(CO)C(O)C1O (stereo not given)	none (no result: PHOSPHO1 inh, AI-2 QS modul, PABP polyA inh, eIF4H FP inh)
COc1ccc(C)cc1-n1nnnc1SCC(=O)NC(=O)NCc1ccco1	eIF4H FP inh 72
S=C(NCc1ccco1)Nc1ccc(Br)cn1	none
S=C(Nc1ccc(Cl)cc1)c1sc(N2CCCCC2)nc1N1CCOCC1	PABP polyA inh active, eIF4H FP inh 79
O=C(CN1C(=O)/C(=C/c2ccccc2Cl)SC1=S)NC1CCS(=O)(=O)C1 (stereo not given)	MLLE-PAM2 inh 39
CN(C)Cc1csc(NC(=O)Nc2ccccc2Oc2ccccc2)n1	none (no result: PHOSPHO1 inh, AI-2 QS modul, PABP polyA inh, eIF4H FP inh)
O=C(COc1ccccc1)Nn1cnc2ccccc21	PHOSPHO1 inh 96.8
O=C1NC(=Nc2ccc(O)cc2)S/C1=C\C=C\c1ccco1	PABP polyA inh active, eIF4H FP inh 82.7
COCCCNc1oc(COc2ccc(Cl)cc2Cl)nc1C#N	none
O=C(NCCCN1CCOCC1)C(=O)NCC1OCCCN1S(=O)(=O)c1cc(F)ccc1F (stereo not given)	PHOSPHO1 inh 75
COc1ccc(CC(=O)OCC(=O)Nc2cccc(Cl)c2)cc1	PABP polyA inh inconclusive
O=C(O)c1ccc(Cn2cnc3cccnc32)cc1	MLLE-PAM2 inh 43 (no result: PHOSPHO1 inh)
Cc1cccc(C(=O)Nc2ccc(C(=O)N3CCCCC3C)cc2)c1 (stereo not given)	none
N#Cc1c(Nc2cccc(F)c2)sc2c(O)cc(=O)[nH]c12	PABP polyA inh active, eIF4H FP inh 55.7
CC1=Nc2cc(C(=O)O)ccc2Sc2ccc(C)cc21	AI-2 QS modul -90.0
O=c1c2ccccc2nc(N/N=C/c2c(O)ccc3ccccc23)n1O	PHOSPHO1 inh 66
CC(=O)[C@@H]1[C@@H]2C(=O)N(C3CCCCC3)C(=O)[C@@H]2C2c3ccccc3C=CN21 (stereo not given in full)	none (no result: ABCB6 inh MLPCN, MLLE-PAM2 inh)
COC(=O)c1sc(NC(=O)c2cc(-c3ccccc3)nc3ccccc23)c(C#N)c1C	PHOSPHO1 inh 96
Cc1cccc(NC(=O)c2nc[nH]c2C(=O)N[C@@H](C)CO)c1	none (no result: PHOSPHO1 inh, AI-2 QS modul, PABP polyA inh, eIF4H FP inh)
Cc1cc(SCC(=O)NC(=O)NCc2ccco2)nc2c(C)cccc12	PABP polyA inh active, eIF4H FP inh 51
COc1ccc([N+](=O)[O-])cc1NC(=O)COC(C)=O	PHOSPHO1 inh 64.7
CC(C)CN1C=C2C(=O)C(C)(OC(=O)C3CCCC3)C(=O)C=C2C=C1c1ccsc1 (stereo not given)	PABP polyA inh active
CCc1cccc2c(C(=O)COC(=O)c3ccc([N+](=O)[O-])s3)c[nH]c12	AI-2 QS modul -206
O=C(COc1ccccc1C(=O)N/N=C\c1ccc(O)c(O)c1)N/N=C/c1ccc(O)c(O)c1	PABP polyA inh active, eIF4H FP inh 74
CCOC(=O)[C@]12CCCC=C1N(Cc1ccc3c(c1)OCO3)C(=O)[C@H](CC(=O)NCc1cccc(C(F)(F)F)c1)C2	none (no result: PHOSPHO1 inh, AI-2 QS modul, PABP polyA inh, MLLE-PAM2 inh, eIF4H FP inh)
COC(=S)Nc1cccc(C(F)(F)F)c1	none
O=C(OCc1cc(Cl)ccc1OC(F)F)c1ccc([N+](=O)[O-])o1	AI-2 QS modul -99.2 (no result: ABCB6 inh MLPCN, MLLE-PAM2 inh)
CCC(=O)N1CCCC1(C)C(=O)Nc1cc(OC)ccc1OC (stereo not given)	none (no result: PHOSPHO1 inh, AI-2 QS modul, PABP polyA inh, eIF4H FP inh)
CC(C)CN1CCNC(=O)C1CC(=O)NCCc1ccc(C(F)(F)F)cc1 (stereo not given)	none
CSCC[C@H](CO)NC(=O)[C@H]1O[C@@H](n2cnc3c(N)ncnc32)[C@H](O)[C@@H]1O	none (no result: PHOSPHO1 inh, AI-2 QS modul, PABP polyA inh, eIF4H FP inh)
COc1ccc([N+](=O)[O-])cc1N(CC(O)CN1CCOCC1)S(=O)(=O)c1ccccc1 (stereo not given)	none
COc1ccc(NC(=O)Nc2ccc([N+](=O)[O-])cc2)cn1	PABP polyA inh active, MLLE-PAM2 inh 58, eIF4H FP inh 82
Cc1cc(C(=O)CSc2nnc(-c3ccc(OC(F)F)cc3)o2)c(C)n1Cc1cccs1	PHOSPHO1 inh 94.5, PABP polyA inh active, eIF4H FP inh 56.9
CSc1ncc(Cl)c(C(=O)Nc2ccc(NC(C)=O)cc2)n1	PHOSPHO1 inh 60
COc1cccc(NC(=O)CSC(N)=O)c1	MLLE-PAM2 inh 38
CC[n+]1ccc(/C=C/c2ccc(N(C)C)cc2)c2ccccc21	none (no result: AI-2 QS modul)
CCOC(=O)c1c(C)[nH]c(C)c1C(=O)COC(=O)c1ccc([N+](=O)[O-])s1	none (no result: PHOSPHO1 inh, AI-2 QS modul, PABP polyA inh, eIF4H FP inh)
CCc1nc2ccc(C(=O)Nc3cccc(NS(C)(=O)=O)c3)cn2c1N(CC)CCOC	none (no result: PHOSPHO1 inh, AI-2 QS modul, PABP polyA inh, eIF4H FP inh)
C/C(CC(=O)N1CCN(C=O)CC1)=N\NC(=O)c1ccc([N+](=O)[O-])cc1	none
C=CCn1c(-c2csc(-c3ccccc3)n2)n[nH]c1=S	none
O=c1nc2s/c(=C\c3ccco3)c(=O)n2nc1Cc1ccc(F)cc1	PABP polyA inh active, eIF4H FP inh 84
CN(C)CCCN1C(=O)c2cccc3c(Br)ccc(c23)C1=O	MLLE-PAM2 inh 57
O=C(NCc1ccccn1)C1CCC(CNS(=O)(=O)c2cccc3nsnc23)CC1 (stereo not given)	PHOSPHO1 inh 62.7
FC(F)(F)c1cc(Cl)c2nc(-c3ccco3)c(Cc3ccccc3C(F)(F)F)n2c1	none (no result: PHOSPHO1 inh, AI-2 QS modul, PABP polyA inh, MLLE-PAM2 inh, eIF4H FP inh)
CCC1NC(=O)c2cc3ccccc3cc2-n2c1nc1ccc(F)cc1c2=O (stereo not given)	none (no result: PHOSPHO1 inh, AI-2 QS modul, PABP polyA inh, eIF4H FP inh)
COC(=O)c1ccc2nc(-c3ccccc3)c(Cc3ccccc3OC)n2c1	none (no result: PHOSPHO1 inh, AI-2 QS modul, PABP polyA inh, eIF4H FP inh)
O=C(CNC(=O)c1ccncc1)N/N=C/c1cc(Br)ccc1O	none
CCOC(=O)[C@]12CCCC=C1N(Cc1ccco1)C(=O)[C@H](CC(=O)N1CCSCC1)C2	none (no result: PHOSPHO1 inh, AI-2 QS modul, PABP polyA inh, MLLE-PAM2 inh, eIF4H FP inh)
O=C(/C=C/c1ccc(Br)cc1)NC(=S)NNC(=O)c1ccco1	AI-2 QS modul -100.0
CC(C)COC(=O)N1CCCCC1c1cc(C(=O)NCc2ccc(F)cc2)no1 (stereo not given)	none (no result: PHOSPHO1 inh, AI-2 QS modul, PABP polyA inh, eIF4H FP inh)
CCOc1cc(OCC)cc(C(=O)N2CCC[C@H]2C(=O)N2CCC[C@H]2C(=O)N(C)Cc2ccccc2)c1	none (no result: PHOSPHO1 inh, AI-2 QS modul, PABP polyA inh, MLLE-PAM2 inh, eIF4H FP inh)
Cc1cc(/C=C(\C#N)C(=O)Nc2ccccc2)c(C)n1-c1cccnc1	none
Cc1ccc(S(=O)(=O)NC(=O)C2(C)CCN2C(=O)c2cccc(F)c2)cc1 (stereo not given)	none (no result: PHOSPHO1 inh, AI-2 QS modul, PABP polyA inh, eIF4H FP inh)
CCOc1ccccc1NC(=S)NCc1ccco1	PHOSPHO1 inh 82.1
CC(C)(C)c1nnc(NC(=S)Nc2ccccc2)s1	PABP polyA inh inconclusive, MLLE-PAM2 inh 43, eIF4H FP inh inconclusive
O=C(O)Cc1ccc(NC(=O)c2ccc3c(c2)C(=O)N(Cc2ccco2)C3=O)cc1	PABP polyA inh active, eIF4H FP inh 100.0
O=C(CNC(=O)c1ccccc1F)N/N=C/c1cc(Br)ccc1OC(=O)/C=C/c1ccco1	eIF4H FP inh 84
COc1ccc(CC(=O)NCc2nnc(SCC(=O)Nc3ccc(OC)cc3)n2C)cc1	PHOSPHO1 inh 66
CC[n+]1c(/C=C2\C=C(C)CC(C)(C)C2)sc2ccccc21	PHOSPHO1 inh 100
COc1ccc(NS(=O)(=O)c2cccc(NC(=O)CCC(=O)c3cccs3)c2)cc1	none
CC1(c2ccc(Cl)cc2)NC(=O)N(CC(=O)NCc2ccc(F)cc2)C1=O (stereo not given)	none
